Measured values published in PubChem BioAssay AID1347145 (National Center for Advancing Translational Sciences (NCATS), 2019).
Results filed as inconclusive are left out. A call without a number means that no potency is given here. Calls of active or inactive are those of the source. Calls follow the shape of the dose curve; as a rule, active = well fitted inhibition curve with a large enough effect; inconclusive = small, poorly fitted or top-dose-only effect; inactive = no such curve, though single readings can be large or run the other way.

target: N-terminal Xaa-Pro-Lys N-methyltransferase 1 (Homo sapiens) (UniProt Q9BV86); assay: qHTS Assay for Inhibitors of N-terminal methyltransferase 1 (NTMT1): MTaseGlo Assay Confirmatory Screen, Round 1; details: Recombinant NTMT1, MTase-Glo SAH luminescence; series mostly up to 57.1 µM
Method in brief: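 Luminescence from MTase-Glo conversion of SAH to ATP measured activity after a 30 min RT reaction with 1 µM SPKRIA substrate, 100 µM SAM and 125 nM enzyme. Normalization used no-enzyme and DMSO controls, followed by Hill fitting.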

N-terminal Xaa-Pro-Lys N-methyltransferase 1 (Homo sapiens), sequence (Q9BV86 whole entry, looked up): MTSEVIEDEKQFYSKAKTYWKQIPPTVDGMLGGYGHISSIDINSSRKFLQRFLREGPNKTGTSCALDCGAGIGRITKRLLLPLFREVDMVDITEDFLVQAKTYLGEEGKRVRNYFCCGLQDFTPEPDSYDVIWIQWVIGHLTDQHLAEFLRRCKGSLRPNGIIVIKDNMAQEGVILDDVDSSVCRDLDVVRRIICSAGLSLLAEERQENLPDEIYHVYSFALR

SMILES	Potency
Nc1nc(Cl)nc2c1ncn2[C@@H]1O[C@H](CO)[C@@H](O)[C@@H]1F	inactive
CNC(=O)[C@H]1O[C@H](n2cnc3c(NCc4cccc(I)c4)nc(Cl)nc32)[C@@H](O)[C@@H]1O	inactive
CNc1nc(N2CCCN(C)CC2)nc2cc(OC)c(OC)cc12	inactive
CCN1CCN(c2nc(NC3CC3)c3cc(OC)c(OC)cc3n2)CC1	inactive
COc1cc2c(NC3CCN(C)CC3)nc(N3CCCN(C)CC3)nc2cc1OCCOCCN(C)C	inactive
COc1cc2c(NC3CCN(C(C)C)CC3)nc(N3CCC(N4CCCC4)CC3)nc2cc1OCCCN1CCCCC1	inactive
Nc1ncnc2c1[nH]c(=O)n2C1OC(CO)C(O)C1O (configuration not stated)	inactive
NC(=S)c1ccc[n+]([C@@H]2O[C@@H](COP(=O)([O-])OP(=O)(O)OC[C@H]3O[C@@H](n4cnc5c(N)ncnc54)[C@H](OP(=O)(O)O)[C@@H]3O)C(O)C2O)c1 (some centres not stated)	inactive
Cc1cc2nc3c(=O)[nH]c(=O)nc-3n(C[C@H](O)[C@H](O)[C@H](O)COP(=O)(O)OP(=O)(O)OC[C@H]3O[C@@H](n4cnc5c(N)ncnc54)[C@H](O)[C@H]3O)c2cc1C	inactive
Nc1ncnc2c1ncn2[C@@H]1O[C@H](CSCC[C@H](N)C(=O)O)[C@@H](O)[C@H]1O	inactive
Nc1ncnc2c1ncn2[C@@H]1O[C@H](COP(=O)(O)OP(=O)(O)OP(=O)(O)OP(=O)(O)OC[C@@H]2O[C@H](n3cnc4c(N)ncnc43)[C@@H](O)[C@H]2O)[C@@H](O)[C@H]1O	inactive
Nc1ncnc2c1ncn2[C@@H]1O[C@H](COP(=O)(O)O)[C@@H](O)[C@H]1O	inactive
